Laboratory results reported in PubChem BioAssay AID434973 (Sanford-Burnham Center for Chemical Genomics, 2010).
Screen size: about 330,000 compounds; about 4,900 (1.5%) were called active. The entries come from a sample that favours actives as a whole. Values without a mark were called inactive.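 How the source made its calls: active means inhibition above about 50% at the single test dose (limit read from the data); inactive means the rest.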

target: Sentrin-specific protease 7 (Homo sapiens) (UniProt Q9BQF6); experiment: blockers of human SENP7 peptidase activity – biochemical, luminescence, uHTS, primary screen (AID 434973); details: recombinant SENP7, Z-RLRGG-aminoluciferin luminescence, 40 min; at 5 µM; stronger effect = higher value;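 further: plate controls were DMSO with enzyme for no effect and no enzyme buffer wells for full effect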

SMILES | inhibition
CCCCC(=O)Nc1c2c(nn1-c1ccc([N+](=O)[O-])cc1)CS(=O)(=O)C2 | -1.87%
Cc1ccc(OCC(=O)Nc2ccccc2Sc2ccc(Cl)cc2)c([N+](=O)[O-])n1 | 3.81%
Cc1cc2nc(-c3ccc(NC(=O)c4cccnc4)cc3)oc2cc1C | -3.95%
Cc1cccc(NC(=O)CSc2nc3c(c(=O)[nH]2)CCC3)c1C | -1.39%
COC(=O)c1nn(-c2cccc(Cl)c2)ccc1=O | 3.97%
O=C(CN1C(=O)CC(c2ccccc2)S(=O)(=O)c2ccccc21)NC1CCCC1 (stereo unspecified) | 2.74%
Cc1cc(C)n2nc(C(=O)Oc3ccc4c(c3)OCO4)nc2n1 | 4.97%
Nc1ccc(N=Nc2ccccc2Cl)c(N)n1 | 82.3% (active)
Cc1nnc2n1N=C(c1ccccc1)CS2 | -0.787%
COc1cc2c(cc1OC)C(C)N(S(=O)(=O)c1cnc(Cl)c(Cl)c1)CC2 (stereo unspecified) | 7.13%
COc1ccc(/C=C/c2noc(-c3ccccc3OC(C)=O)n2)cc1 | 87.9% (active)
CSc1ccc(/C=N/NC(=O)c2cccc(Cl)c2)cc1 | 96% (active)
CCn1c(NC(=O)c2nn(C)cc2Br)nc2ccccc21 | -3.05%
CCO/N=C(/C)c1c(O)cc(-c2ccccc2)n(-c2ccccc2)c1=O | 0.576%
O=C1C2C3C=CC(C3)C2C(=O)N1c1ccc(S(=O)(=O)Nc2nccs2)cc1 (stereo unspecified) | 4.27%
O=[N+]([O-])c1ccc(N/N=C2/CCCCC2c2ccccn2)c([N+](=O)[O-])c1 (stereo unspecified) | -1.83%
COc1ccc(/C=C2\SC(=S)N(CCC(=O)Nc3cccc(C(=O)O)c3)C2=O)cc1OC | -3.5%
CN(C)c1ccc(-c2nnc(-c3cccnc3)o2)cc1 | 8.14%
O=[N+]([O-])c1ccc2nc(-c3ccccn3)[nH]c2c1 | 70.4% (active)
CCCS(=O)(=O)N1CCC(C(=O)NCCCN(C)Cc2ccccc2)CC1 | -8.04%
O=C(Nc1ncccc1O)c1ccc(C(=O)c2ccccc2)cc1 | -3.01%
Cc1ccc(C)c(N2C(=O)CS/C2=N\NC(=O)c2ccccc2Cl)c1 | -12.9%
O=C(NCCC1=CCCCC1)C1CCN(Cc2cnn(-c3ccccc3)c2-n2cccc2)CC1 | -3.45%
O=C(OCC(=O)N1CCOCC1)c1ccc2ccccc2c1 | 4.44%

SMILES | inhibition
Oc1ccc(N=Nc2nccs2)c(O)c1 | 74.3% (active)
O=C(Nc1ccc(Cl)cc1)c1cc2nc(C3CC3)cc(C(F)(F)F)n2n1 | 2.83%
CN(CCC(=O)Nc1cc(S(=O)(=O)N(C)C)ccc1Cl)CC(=O)Nc1ccc(F)cc1 | 4.2%
CCCOc1ccc(C(=O)NCCc2ccccc2)cc1 | 78.1% (active)
CC(=O)Nc1cccc(C(=O)OCC(=O)c2ccc3c(c2)OCO3)c1 | 81.4% (active)
Cc1cccc(Nc2nc(-c3ccccc3)cs2)n1 | 92.9% (active)
Cc1ccc(CN2CCN(c3ncccn3)CC2)c(C)c1 | -3.53%
O=C(Cc1ccccc1)NNS(=O)(=O)c1ccc([N+](=O)[O-])cc1 | 3.61%
O=C(CCN1CCCCC1)N=Nc1c(O)[nH]c2ccccc12 | -5.94%
COCCN1CCn2c(nc3cc(NS(C)(=O)=O)ccc32)C1 | 3.45%
CC(NCc1ccccc1OC1CCCC1)c1ccccc1 (stereo unspecified) | 8.44%
CCOC(=O)CCP(=O)(O)C(O)(c1ccccc1)c1ccccc1 | -5.54%
CCc1ccc2oc(-c3ccc(N)cc3)nc2c1 | 97.1% (active)
Cc1nc(NC(=O)c2ccc3c(c2)OCCO3)ccc1Br | 87.2% (active)
Cc1cc(=O)oc2c(C)c(OCC(=O)NCCc3ccc(S(N)(=O)=O)cc3)ccc12 | 7.75%
Cc1ccc(CSc2nsc(C)c2C#N)cc1 | -2.96%
Cc1ccc(-n2[nH]c(C)c(/C=N/NC(=O)c3cccc([N+](=O)[O-])c3)c2=O)cc1C | -1.05%
Clc1ccc(Nc2ccc3ccccc3n2)cc1 | 89.6% (active)
COc1cc(S(=O)(=O)N2CCN=C2c2ccccc2)ccc1Cl | -10%
O=S(=O)(c1ccc(F)cc1)N1CCN(C(=S)NCc2ccco2)CC1 | -0.183%
O=C(NCc1ccccn1)c1c(O)c2c([nH]c1=O)CCCC2 | 53.8% (active)
COc1cc(OC)cc(-c2nc(=S)n3ccsc3n2)c1 | 0.18%
CC1=NNC(=O)C1CCC(=O)N/N=C(\C)c1ccc(Cl)cc1 (stereo unspecified) | 0.851%
Cn1c(COc2ccc(Cl)cc2)nc2ccccc2c1=O | -3.98%

SMILES | inhibition
Cc1ncc(CC(=O)n2cc(C(=O)c3cc(Cl)ccc3O)cn2)s1 | 0.896%
CCCCn1c(N)c(N(CCC(C)C)C(=O)CC2OC(=O)c3ccccc32)c(=O)[nH]c1=O (stereo unspecified) | 0.323%
COc1cc(Cl)c(C)cc1NC(=O)CN1CCCCCC1 | 7.89%
CCNC(=O)N1CCCC(C(=O)c2ccc(-c3ccccc3)cc2)C1 (stereo unspecified) | 3.16%
O=C(Nc1nc2ccccc2s1)c1ccc2c(c1)OCO2 | 97.1% (active)
O=C(NCCc1cccc(F)c1)C1CCCN(c2nc3ccccc3s2)C1 (stereo unspecified) | 7.46%
N#C/C=C/N1CCN(Cc2ccc3c(c2)OCO3)CC1 | -6.74%
O=C(Cn1ccc([N+](=O)[O-])n1)NCc1cccs1 | 71.3% (active)
COC(=O)c1cccc(-n2[nH]nnc2=S)c1 | 8.95%
CCOc1ccc(-n2cnnn2)cc1S(=O)(=O)N1CCC(C)CC1C (stereo unspecified) | 7.69%
O=c1onc(-c2c(F)cccc2F)n1-c1ccccc1Cl | -2.38%
Cc1ccc(S(=O)(=O)N(C)C)cc1NC(=O)C(C)OC(=O)c1ccc2ccccc2n1 (stereo unspecified) | 6.08%
O=C(Nc1ccc(NC(=O)c2ccco2)c(Cl)c1)c1cccc([N+](=O)[O-])c1 | 52.1% (active)
O=C(COC(=O)c1ccc(O)cc1)Nc1nccs1 | -6.7%
CCCCN(CC)C(=O)c1ccccc1Oc1ccccc1 | 6.13%
Cc1ccc(-c2cn(S(=O)(=O)c3cccc([N+](=O)[O-])c3)nc2N)cc1 | 1.39%
CC(=O)N1c2ccc(S(=O)(=O)N3CCCC(C(=O)Nc4ccc(C)cc4C)C3)cc2CC1C (stereo unspecified) | 7.52%
COc1ccc(NC(=O)NCc2ccc3c(c2)OCO3)c(OC)c1 | 6.56%
COc1ccc(/C=N/NC(=O)c2cc(-c3cccc(C)c3)nc3ccccc23)cc1O | 7.7%
CSC1=N/C(=C\C=C\c2cccs2)C(=O)S1 | 43.7%
COc1cc(CNC2CCCCC2)c(Br)cc1OC1CCCC1 | -2.57%
Cn1c(CCc2ccccc2)nnc1SCC(N)=O | 0.317%
CCc1noc(C)c1C(=O)N1CCN(S(=O)(=O)c2cccc(C(F)(F)F)c2)CC1 | 0.961%
COc1ccc(-n2cnnc2SCC(=O)Nc2cccc([N+](=O)[O-])c2)cc1 | -4.85%

SMILES | inhibition
Cc1cc(C(=O)Cn2cnc3cc([N+](=O)[O-])ccc3c2=O)c(C)n1CC1CCCO1 (stereo unspecified) | 1.73%
O=C(O)Cc1ccc(NC(=O)Nc2cccc3ccccc23)cc1 | 18.4%
CC(C)(C)c1ccc(NC(=O)NCc2ccco2)cc1 | 90.7% (active)
O=C(COc1ccc2oc3c(c2c1)CCCC3)Nc1ccccn1 | 89.1% (active)
Cc1cc(=O)[nH]c(S)c1C#N | 7.81%
Cc1ccccc1C(=O)Nc1ccc(N2CCCCCC2)cc1 | 60.8% (active)
O=C(Nc1nnc(C2CC2)s1)c1cc(Cl)sc1Cl | 5.7%
COc1ccc([N+](=O)[O-])cc1N(CC(O)CN(CC(C)C)CC(C)C)S(=O)(=O)c1ccc(C)cc1 (stereo unspecified) | 3.08%
O=C(O)c1ccc(S(=O)(=O)N2CCOCC2)o1 | -7.75%
CC(C)CC(=O)N/C(N)=N/c1nc2ccccc2s1 | 33.4%
CCn1cc(C(=O)NCCCN2CCCCCC2)c(=O)c2cc(S(=O)(=O)N3CCc4ccccc4C3)ccc21 | 7.21%
CC(=O)Nc1ccc(S(=O)(=O)N2CCC(C(=O)N[C@@H](Cc3ccccc3)C(=O)O)CC2)cc1 | -6.11%
CC1=NN(C(N)=S)C(=O)C1N=Nc1cc(Cl)ccc1Cl (stereo unspecified) | -5.66%
Cc1cc(C)cc(NC(=O)N2CCCCCCC2)c1 | 0.706%
O=C(Nc1nnc(Cc2ccccc2)s1)c1cnccn1 | 3.97%
COC(=O)c1sccc1NS(=O)(=O)c1ccc(F)cc1F | 6.45%
CCN(CC)c1ccc(/C=N/NC(=O)CNC(=O)c2cccs2)cc1 | 2.87%
Cc1cc2oc(=O)cc(CN(C)Cc3ccc(OC(F)F)cc3)c2cc1Cl | 5.95%
Cc1cc2oc(=O)cc(CN3CCN(S(=O)(=O)c4cccs4)CC3)c2cc1C(C)C | 8.53%
NC(=O)c1ccc(Nc2ccc3nonc3c2[N+](=O)[O-])cc1 | -0.507%
COc1ccc(C(C)NC(=O)C2CCCC2)cc1 (stereo unspecified) | 1.04%
C/C(=N\NC(=S)Nc1ccc(C)cc1)c1cc2ccccc2o1 | -0.14%
CCCCSc1nnc(-c2ccc(C)cc2)o1 | 58.9% (active)
COc1ccccc1N(CC(=O)N/N=C(\C)c1ccccc1O)S(=O)(=O)c1ccc(C)cc1 | 3.18%
